The source of these data is PubChem BioAssay (Tox21).

A short description of assay [1]: A CellTox Green Cytotoxicity Assay to monitor cytotoxicity in HepG2 cells - 0 hour (AID 1224882). Note: nearly all actives have a fitted effect of over 35% in size. The method, boiled down:
(§1)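 First, HepG2 cells (600/well) mixed with reagent were plated; second, after 5 h at 37 C they received compounds via pintool; third, fluorescence was measured at 0 h through 40 h at 8 h intervals.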

Assay [2] is described as follows: A CellTox Green Cytotoxicity Assay to monitor cytotoxicity in HepG2 cells - 32 hour (AID 1224883). Note: nearly all actives have a fitted effect of over 50% in size. The method, boiled down:
as §1

Assay [3] is described as follows: A CellTox Green Cytotoxicity Assay to monitor cytotoxicity in HEK293 cells - 8 hour (AID 1224884). Note: nearly all actives have a fitted effect of over 35% in size. The procedure, abridged:
(§2)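 Dead-cell fluorescence measured kinetically: asymmetric cyanine dye, HEK293, 600 cells/well, 5 h settle, 23 nL cpd/DMSO, 37 C, reads 0–40 h every 8 h.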

Assay [4] in a line: qHTS RealTime-Glo MT Cell Viability Assay in HepG2 cells - 16 hour (AID 1224885). Note: nearly all actives have a fitted effect of over 50% in size. The method, boiled down: (§3)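 Real-time, nonlytic viability: 600 HepG2 cells/well mixed with NanoLuc enzyme plus prosubstrate; 5 h settle, compound (DMSO) added by pintool; luminescence monitored over 40 h at 37 C.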
Assay [5] in a line: qHTS RealTime-Glo MT Cell Viability Assay in HEK293 cells - 24 hour (AID 1224886). Note: top concentration of the series differs between compounds; nearly all actives have a fitted effect of over 50% in size. The procedure, abridged: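 Cells + reagent dispensed (600 cells/well, HEK293) → 5 h at 37 C/5% CO2 → 23 nL compound in DMSO pinned → 40 h at 37 C → luminescence read at 0, 8, 16, 24, 32, 40 h.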
The nature of assay [6]: qHTS RealTime-Glo MT Cell Viability Assay in HEK293 cells - 8 hour (AID 1224887). Note: top concentration of the series differs between compounds; nearly all actives have a fitted effect of over 50% in size. The method, boiled down:
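600 HEK293 cells per well, dispensed already mixed with RealTime-Glo MT reagents. Compound dosing came 5 h later. The same wells were read for luminescence at 0, 8, 16, 24, 32 and 40 h of exposure at 37 C.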

Assay [7] can be described thus: A CellTox Green Cytotoxicity Assay to monitor cytotoxicity in HEK293 cells - 16 hour (AID 1224888). Note: nearly all actives have a fitted effect of over 35% in size. The procedure, abridged: as §2
The nature of assay [8]: qHTS RealTime-Glo MT Cell Viability Assay in HepG2 cells - 0 hour (AID 1224889). Note: nearly all actives have a fitted effect of over 50% in size. The procedure, abridged:
as §3
(In general: qHTS replaces the single test concentration by a dilution series.)

Assay [9] in a line: A CellTox Green Cytotoxicity Assay to monitor cytotoxicity in HepG2 cells - 8 hour (AID 1224890). Note: nearly all actives have a fitted effect of over 45% in size. The procedure, abridged:
as §1

The nature of assay [10]: qHTS assay to identify small molecule antagonists of the estrogen receptor alpha (ER-alpha) signaling pathway using the BG1 cell line in the presence of 0.1 nM 17-beta-estradiol - cell viability counter screen (AID 1259241). Note: nearly all actives have a fitted effect of over 40% in size. The procedure, abridged: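 CellTiter-Fluor read (30 min, 37C) on ER-alpha/ERE-luc VM7Luc4E2 cells; 22 hr compound treatment; agonist 0.1 nM E2 final; same-well multiplex.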

Assay [11] can be described thus: qHTS assay to identify small molecule antagonists of the androgen receptor (AR) signaling pathway using the MDA cell line in the presence of 0.5 nM R1881 - cell viability counter screen (AID 1259242). Note: nearly all actives have a fitted effect of over 45% in size. The method, boiled down:
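qHTS format. MDA-kb2 (MMTV-luc, AR/GR responsive) + cpd + 0.5 nM R1881 final, 16 hr 37C/0% CO2 → CellTiter-Fluor 30 min → fluorescence intensity.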

Assay [12] can be described thus: qHTS assay to identify small molecule HDAC inhibitors (AID 1259364). Note: potency is the fitted concentration of half-maximal effect.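 Note: wild-type HCT-116 cells with endogenous class I/II HDAC activity; nearly all actives have a fitted effect of over 45% in size.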 The procedure, abridged:
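Quantitative high-throughput format: overnight-seeded HCT-116 cells got compounds for 2 hr at 37C; HDAC-Glo I/II reagent added, 30 min RT, luminescence measured.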

Assay [13] in a line: qHTS assay to identify small molecule HDAC inhibitors - cell viability counter screen (AID 1259365). The method, boiled down: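 To flag cytotoxic hits, 1,500 wild-type HCT-116 cells per well, plated the day before, receive test compounds for 2hr at 37 C before CellTiter-Glo reagent and a luminescence read.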
The nature of assay [14]: qHTS assay to identify small molecule agonists of the sonic hedgehog signaling (Shh) pathway - cell viability counter screen (AID 1259366). Note: nearly all actives have a fitted effect of over 50% in size. The procedure, abridged:
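Fluorescence from CellTiter-Fluor reports live cells in this counter screen. NIH/3T3-derived Gli1-Luc reporter cells receive test compounds for 24hr at 37C; reagent goes in at 23hr.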

Assay [15] can be described thus: qHTS assay to identify small molecule antagonists of the sonic hedgehog signaling (Shh) pathway - cell viability counter screen (AID 1259367). Note: nearly all actives have a fitted effect of over 55% in size. The method, boiled down: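 CellTiter-Fluor signal in conditioned medium-stimulated 3T3 Gli1-Luc cells, 23 hr compound exposure, 37C.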
Assay [16] is described as follows: qHTS assay to identify small molecule agonists of the sonic hedgehog signaling (Shh) pathway (AID 1259368; calls by dose curve;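 note: NIH/3T3-derived 3T3Gli1-Luc cells carrying a stable Gli1-driven firefly luciferase reporter; series mostly up to about 92 µM; nearly all actives have a fitted effect of over 15% in size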). The procedure, abridged:
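Quantitative high-throughput format using a Gli1-driven firefly luciferase reporter line derived from NIH/3T3 cells. After a 24 hr compound treatment at 37 C and 5% CO2, luminescence reported Gli1 response element activity.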

In assay [17] the target is Estrogen receptor (Homo sapiens) (UniProt P03372). Nature of the assay: qHTS assay to identify small molecule antagonists of the estrogen receptor alpha (ER-alpha) signaling pathway using the BG1 cell line in the presence of 0.1 nM 17-beta-estradiol (AID 1259244). Note: nearly all actives have a fitted effect of over 50% in size. The procedure, abridged:
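Reporter is a stably transfected luciferase under four estrogen responsive elements in VM7Luc4E2 cells expressing native full-length ER-alpha; inhibition of 0.1 nM (final) 17beta-estradiol-driven signal over 22 h is read by luminescence.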

For assay [18], the target named is Androgen receptor (Homo sapiens) (UniProt P10275). In words: qHTS assay to identify small molecule antagonists of the androgen receptor (AR) signaling pathway using the MDA cell line in the presence of 0.5 nM R1881 (AID 1259243). Note: nearly all actives have a fitted effect of over 50% in size. Note: potency is the fitted concentration of half-maximal effect. The method, boiled down:
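Antagonist mode quantitative HTS in MDA-kb2 MMTV-luciferase cells, agonist R1881 at 0.5 nM final, 16 hr exposure at 37C and 0% CO2, luminescent detection.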

Assay [19] is described as follows: qHTS assay to identify small molecule phospholipidosis (PLD) inducers (AID 1259344; active = well fitted curve in the direction sought with a large enough effect; an effect the other way counts as inactive or inconclusive). The method, boiled down: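 Accumulated phospholipid, stained red by LipidTOX during 24 h compound treatment of HepG2 cells at 37 C, is quantified from images as pit number and intensity, normalised per cell using Hoechst-stained nuclei.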

Each structure is given as a SMILES string. A number with no mark means an inactive call. Records with an inconclusive call do not appear. The source made the active and inactive calls. Unless noted, calls come from the whole dose curve; as a rule, active = well fitted curve in the direction sought with a large enough effect in the repeat runs; inconclusive = weak or mixed curves; inactive = no such curve, though single readings can be large; an effect the other way counts as inactive or inconclusive.
% is set by controls: 0 for no effect and ±100 for the full control effect.

Sequence of Estrogen receptor (Homo sapiens) (P03372 whole entry, looked up): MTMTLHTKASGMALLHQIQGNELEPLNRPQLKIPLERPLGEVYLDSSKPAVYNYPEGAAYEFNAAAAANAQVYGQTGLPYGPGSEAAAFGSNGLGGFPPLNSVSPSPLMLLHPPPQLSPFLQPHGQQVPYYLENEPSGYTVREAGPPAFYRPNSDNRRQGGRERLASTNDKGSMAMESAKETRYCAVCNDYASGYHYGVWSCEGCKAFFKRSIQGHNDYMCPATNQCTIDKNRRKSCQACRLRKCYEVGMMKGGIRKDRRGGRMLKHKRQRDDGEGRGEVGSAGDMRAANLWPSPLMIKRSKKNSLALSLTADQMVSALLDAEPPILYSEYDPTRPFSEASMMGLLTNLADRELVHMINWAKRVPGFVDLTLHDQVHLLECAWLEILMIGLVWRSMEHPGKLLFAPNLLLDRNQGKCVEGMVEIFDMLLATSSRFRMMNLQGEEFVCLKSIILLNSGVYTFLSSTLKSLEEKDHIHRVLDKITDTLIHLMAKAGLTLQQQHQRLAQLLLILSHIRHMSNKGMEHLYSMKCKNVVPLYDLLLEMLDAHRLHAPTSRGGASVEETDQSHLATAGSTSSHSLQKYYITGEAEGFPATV
Sequence of Androgen receptor (Homo sapiens) (P10275 whole entry, looked up): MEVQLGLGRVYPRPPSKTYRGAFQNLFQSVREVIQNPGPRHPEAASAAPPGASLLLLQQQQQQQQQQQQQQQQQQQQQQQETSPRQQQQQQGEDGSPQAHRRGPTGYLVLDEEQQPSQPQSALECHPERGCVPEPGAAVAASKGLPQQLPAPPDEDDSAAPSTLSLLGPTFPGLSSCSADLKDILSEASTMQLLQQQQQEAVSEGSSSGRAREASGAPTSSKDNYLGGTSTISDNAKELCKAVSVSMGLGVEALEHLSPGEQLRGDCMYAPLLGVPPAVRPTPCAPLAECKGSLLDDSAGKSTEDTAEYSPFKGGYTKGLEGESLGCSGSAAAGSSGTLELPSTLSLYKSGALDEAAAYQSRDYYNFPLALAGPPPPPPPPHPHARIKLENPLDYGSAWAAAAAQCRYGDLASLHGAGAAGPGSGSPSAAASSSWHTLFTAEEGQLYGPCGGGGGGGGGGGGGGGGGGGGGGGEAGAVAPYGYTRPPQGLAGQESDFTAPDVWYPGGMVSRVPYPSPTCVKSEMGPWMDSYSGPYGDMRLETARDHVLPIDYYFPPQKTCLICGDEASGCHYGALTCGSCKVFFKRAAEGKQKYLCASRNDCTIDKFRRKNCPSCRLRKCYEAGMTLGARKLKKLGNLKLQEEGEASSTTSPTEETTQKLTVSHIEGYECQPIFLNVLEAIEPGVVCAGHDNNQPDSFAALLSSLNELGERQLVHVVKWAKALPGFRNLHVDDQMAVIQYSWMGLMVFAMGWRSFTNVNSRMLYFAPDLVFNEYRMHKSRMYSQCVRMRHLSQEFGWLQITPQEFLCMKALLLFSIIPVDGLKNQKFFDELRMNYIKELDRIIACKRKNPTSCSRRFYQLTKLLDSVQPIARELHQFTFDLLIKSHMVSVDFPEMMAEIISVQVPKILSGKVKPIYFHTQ

Take `C=C(C)C(=O)OCCOCCOCCOCCOC(=O)C(=C)C`: the Potency result in assay [1], in assay [2], in assay [5], in assay [6], in [8] and in assay [12] was “inactive” in each case. The Potency entry in [14] and in assay [15] was “inactive” each time. The call in [3], in [4], in assay [7], in assay [9], in assay [10] and in assay [11] was inactive. In addition, the molecule was called inactive in assay [13] and in assay [16].

Turning to `CN1CCN(c2cc3c(nn2)Oc2ccccc2N3C)CC1`, the cytotoxicity in [1] was 0.041% [at 15.8 µM]. Also, the cytotoxicity increase in [2] was -2% [at 15.8 µM]; in assay [3], -6.06% [at 15.8 µM]; in [9], 1.91% [at 15.8 µM]. Also, the activity change, negative = cytotoxic in assay [4] is -5.35% [at 15.8 µM]. Besides, the activity change, negative = cytotoxicity in assay [5] was -1.39% [at 15.8 µM]; in assay [6], 0.282% [at 15.8 µM]; in assay [8] it was -7.1% [at 15.8 µM]; in assay [10], -8.18% [at 19 µM]. For the same molecule, the activity change in assay [7] is -9.75% [at 15.8 µM]; in assay [16], 5.44% [at 18.9 µM]. Further, the figures for the viability change, negative = cytotoxic in [11], in assay [14] and in assay [15] were 0.195% [at 19 µM], 8.2% [at 19 µM] and 0.668% [at 19 µM], respectively. Besides, in [12], the Potency was 4.61 µM (active).

With `CC[C@H]1OC(=O)[C@H](C)[C@@H](O[C@H]2C[C@@](C)(OC)[C@@H](O)[C@H](C)O2)[C@H](C)[C@@H](O[C@@H]2O[C@H](C)C[C@H](N(C)C)[C@H]2O)[C@](C)(OC)C[C@@H](C)C(=O)[C@H](C)[C@@H](O)[C@]1(C)O`, the Potency result in assay [1], in [2], in assay [6], in assay [8], in assay [12] and in assay [15] was “inactive” each time. The result in [3], in [4], in [7], in [9], in assay [10] and in [11] was inactive. Moreover, the result in assay [17], in assay [13] and in assay [16] was inactive.

In the case of `Clc1cc(Cl)cc(Cl)c1`, the Potency result in assay [1], in assay [2], in assay [5], in assay [6], in assay [8] and in assay [12] was “inactive” throughout. In addition, the Potency result in assay [14] and in assay [15] was “inactive” each time. Besides, the call in assay [3], in [4], in [7], in [9], in [10] and in [11] was inactive. Also, the result in [17] and in [16] was inactive.

Consider `Nc1c2c(nc3c1CCC3)CCCC2`, for which the Potency result in assay [1], in [2], in assay [6], in assay [8], in assay [18] and in assay [12] was “inactive” each time. Also, the Potency entry in [14] is “inactive”. For the same molecule, the molecule was classed as inactive in assay [3], in assay [4], in assay [7], in assay [9], in assay [10] and in [11]. Also, the outcome in assay [17], in assay [19] and in assay [16] was inactive.

As for `O=C1CCCCCCCCCCCCCCO1`, the Potency entry in assay [1], in assay [2], in assay [5], in assay [6], in assay [8] and in [12] was “inactive” each time. For the same molecule, the Potency result in assay [14] and in [15] was “inactive” in each case. The call in assay [3], in [4], in assay [7], in assay [9], in [10] and in [11] was inactive. Moreover, the molecule was classed as inactive in assay [13] and in assay [16].

Turning to `CCCCCCCCCCCCCCC(=O)O`, the Potency entry in assay [1], in [2], in assay [6], in [8], in assay [12] and in assay [14] was “inactive” throughout. Also, the outcome in [3], in assay [4], in assay [7], in assay [9], in [11] and in [17] was inactive. The call in assay [13] and in assay [16] was inactive.

Take `COc1ccccc1OCC1CNC(=O)O1` (stereo not drawn): the Potency entry in [1], in [2], in [5], in assay [6], in assay [8] and in assay [12] was “inactive” each time. The Potency entry in [14] and in [15] was “inactive” throughout. Moreover, the result in assay [3], in [4], in [7], in assay [9], in assay [10] and in assay [11] was inactive. The outcome in assay [13] and in [16] was inactive.

For the molecule `COC(=O)Nc1ccc(Cl)c(Cl)c1`, the Potency result in assay [1], in assay [2], in assay [8], in [12], in [14] and in [15] was “inactive” throughout. Also, the outcome in assay [3], in assay [4], in [7], in [9], in [10] and in [11] was inactive. Moreover, the result in assay [13] and in assay [16] was inactive. Moreover, the Potency in [18] is 6.82 µM (active).

`CC(C)[C@H]1CC[C@@H](C)CC1=O`: the Potency entry in assay [1], in assay [2], in [5], in assay [6], in [8] and in assay [12] was “inactive” in each case. The Potency result in assay [14] and in assay [15] was “inactive” throughout. Further, the molecule was classed as inactive in [3], in assay [7], in [9], in assay [10], in [11] and in [13]. Further, in [16], the molecule was called inactive.

For the molecule `CN1[C@@H]2CC[C@H]1CC(OC(=O)C(O)c1ccccc1)C2` (stereo partly drawn), the Potency result in assay [1], in assay [2], in assay [6], in assay [8], in [12] and in [14] was “inactive” each time. For the same molecule, the result in assay [3], in assay [7], in assay [9], in assay [10], in [11] and in [17] was inactive. Moreover, the call in assay [19] and in assay [16] was inactive.
